CHT block: inhibitors of human choline transporter CHT; High affinity choline transporter 1 (Homo sapiens), Q9GZV3; CHT-expressing cells, membrane potential dye, choline response; active compounds read low; B-score at 10 µM; hit rate 0.86% among 310,000; AID 488975, 2010;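 active = B-score over 3 SD under the library average, and starting fluorescence ratio not unusually high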;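 also: choline stimulus applied at its EC90 after an EC20 pre-addition; B-score computed on integrated fluorescence ratio after choline addition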
ANO1 activ: TMEM16A chloride channel activators or potentiators, primary screen, cell-based, HTS | Anoctamin-1 (Mus musculus), Q8BHY3 | HEK293 TMEM16A/YFP-H148Q/I152L, iodide quench fluorescence; active compounds read low | B-score at 10 µM | hit rate 0.3% among 340,000;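 active = fluorescence-ratio B-score plate-corrected deviation score at least 3 library SD below zero, with starting fluorescence score within 5 deviations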;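 also: channel opened by trigger with iodide after compound preincubation; score built on the fluorescence ratio of max minus min over baseline; more negative score means more quench and so TMEM16A activation or potentiation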
Target sequence (Q8BHY3 whole entry, looked up): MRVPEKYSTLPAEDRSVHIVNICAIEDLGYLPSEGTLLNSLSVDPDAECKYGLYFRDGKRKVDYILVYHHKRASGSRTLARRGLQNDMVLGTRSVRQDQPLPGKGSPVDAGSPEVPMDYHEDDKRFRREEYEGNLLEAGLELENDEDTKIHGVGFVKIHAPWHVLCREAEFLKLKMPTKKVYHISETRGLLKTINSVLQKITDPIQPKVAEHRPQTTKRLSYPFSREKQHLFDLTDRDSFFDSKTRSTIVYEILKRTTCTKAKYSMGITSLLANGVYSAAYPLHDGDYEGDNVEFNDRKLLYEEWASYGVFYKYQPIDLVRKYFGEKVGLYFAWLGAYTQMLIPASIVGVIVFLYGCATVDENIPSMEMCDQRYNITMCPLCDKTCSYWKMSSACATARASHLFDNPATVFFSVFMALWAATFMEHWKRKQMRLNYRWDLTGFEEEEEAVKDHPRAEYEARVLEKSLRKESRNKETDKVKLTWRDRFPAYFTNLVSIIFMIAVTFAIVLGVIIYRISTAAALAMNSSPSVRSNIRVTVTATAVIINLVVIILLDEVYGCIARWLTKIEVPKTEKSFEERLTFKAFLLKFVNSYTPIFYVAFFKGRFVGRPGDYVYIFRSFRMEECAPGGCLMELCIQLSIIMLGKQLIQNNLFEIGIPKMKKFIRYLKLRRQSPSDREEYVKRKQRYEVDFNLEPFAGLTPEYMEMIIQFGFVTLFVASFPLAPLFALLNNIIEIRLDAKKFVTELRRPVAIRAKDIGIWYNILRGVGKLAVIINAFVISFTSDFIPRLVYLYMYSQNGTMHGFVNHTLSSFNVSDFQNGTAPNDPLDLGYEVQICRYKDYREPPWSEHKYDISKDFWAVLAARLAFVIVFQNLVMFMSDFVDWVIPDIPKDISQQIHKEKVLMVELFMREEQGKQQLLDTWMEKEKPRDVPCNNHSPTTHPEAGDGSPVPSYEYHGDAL
ANO1 block: TMEM16A chloride channel inhibitors, primary screen, cell-based, HTS | Anoctamin-1 (Mus musculus), Q8BHY3 | HEK293 TMEM16A/YFP iodide influx fluorescence, ionomycin | normalized B-score (activity score, 25-100; higher = stronger inhibition) at 10 µM | hit rate 1.2% among 310,000;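 active = ratio plate-corrected score three or more library SD toward inhibition, starting fluorescence score within five deviations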;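 also: score derived from kinetic fluorescence span divided by baseline fluorescence per well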
Kir21 block: inhibitors of mouse Kir2.1 inward-rectifier potassium channel; Inward rectifier potassium channel 2 (Mus musculus), P35561; HEK293-Kir2.1, FluxOR thallium flux fluorescence; active compounds read low; B-score at 10 µM; hit rate 0.85% among 310,000; AID 1672, 2009;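 active = fluorescence ratio B-score at or below minus 3 SD of library scores, with starting-brightness B-score within 2 SD, cut at about -4.2 in these data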;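 also: channel flux triggered by added potassium and thallium sulfate stimulus; B-score of peak minus minimum fluorescence over baseline after thallium stimulus; more negative B-score means stronger Kir2.1 block with less thallium influx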
GPR7 antag: GPR7 receptor antagonists, primary screen, cell-based, fluorescence, single concentration; GPR7-expressing cells, fluorescence antagonist assay; inhibition, % at 4.4 µM; hit rate 1.1% among 290,000; AID 1861, 2009; in the data active = inhibition above about 16%, passing the limit was not always enough;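 also: cells stimulated with the agonist NPW; 0% = agonist with vehicle and 100% = vehicle without agonist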
CHT allo act: CHT positive allosteric modulators, primary screen, cell-based, membrane potential dye, choline EC20 | B-score at 10 µM | High affinity choline transporter 1 (Homo sapiens), Q9GZV3 | hit rate 0.49% among 310,000 | CHT-expressing cells; active compounds read high; LV-AA mutant CHT in HEK293 cells;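 active = initial fluorescence not abnormally high and integrated response B-score, plate-corrected, over 3 SD above library mean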
TMEM16A reconf: TMEM16A chloride channel inhibitors, confirmation, cell-based, re-confirmation | inhibition, % at 10 µM | HEK293 TMEM16A/YFP-H148Q, iodide quench fluorescence; ionomycin added to raise cell calcium | hit rate 39% among 2,300 | shares compounds with ANO1 block;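 active = mean duplicate percent inhibition, scaled so buffer wells are 0 and the reference blocker 100, over three buffer SD above buffer mean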
HEK293 Ca mobil: calcium mobilization in TMEM16A/YFP HEK293 cells, confirmation, counter-screen for TMEM16A inhibitor project | shares compounds with ANO1 block | Fluo4 calcium mobilization | calcium response (% of ionomycin), % at 10 µM | hit rate 2% among 2,300 | AID 652231, 2013;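 active = duplicate-averaged calcium signal over 20% of the ionomycin maximum, relative to buffer baseline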;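 also: each well's signal is peak minus trough fluorescence divided by its pre-addition baseline; 0% = buffer wells and 100% = ionomycin wells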
YFP-HEK293 quench: iodide YFP quench changes in parental YFP-HEK293, counter-screen for TMEM16A inhibitor project, cell-based. shares compounds with ANO1 block. 2,300 tested, under 10 active. YFP ratio F(max-min)/F0 at 10 µM. ionomycin. AID 652233, 2013;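 active = yellow fluorescent protein signal ratio exceeding the buffer control mean by over 5 SD of those controls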;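 also: ratio is mean of duplicate wells from kinetic YFP trace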
ClC-1 inh: ClC-1 chloride channel inhibition, selectivity assay for TMEM16A inhibitor project, cell-based, voltage-dependent ClC-1; shares compounds with ANO1 block; CHO ClC-1-YFP, iodide influx fluorescence quench; iodide control reads 0, buffer control 100; ratio percent, % at 10 µM; 2,300 tested, under 10 active;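 active = duplicate-mean ratio percent above the mean of iodide-only control wells, which defines zero, plus 5 of their SD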;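 also: higher percent means stronger block of ClC-1 iodide influx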
* hit, by the source's call. A selection: hits, their analogues and other compounds. The true share with any hit is near 3.7%.

Results for CCOC(=O)N1CCN(C(=O)CSCC(=O)Nc2nc(-c3ccc(-c4ccccc4)cc3)cs2)CC1 ?
CHT block: inactive; ANO1 activ: inactive; ANO1 block: 100*; Kir21 block: 0.46; GPR7 antag: -6; CHT allo act: inactive; TMEM16A reconf: 24%*; HEK293 Ca mobil: inactive; YFP-HEK293 quench: -0.87; ClC-1 inh: -20

Results for COc1cccc(C(=O)NC(=S)Nc2ccc3c4c(cccc24)CC3)c1 ?
CHT block: inactive; ANO1 activ: inactive; ANO1 block: inactive; Kir21 block: 0.6; GPR7 antag: -10; CHT allo act: inactive; TMEM16A reconf: inactive; HEK293 Ca mobil: inactive; YFP-HEK293 quench: -0.52; ClC-1 inh: -6

How did COc1ccccc1NC(=O)c1cc2cc(Br)ccc2cc1O do in these assays?
CHT block: inactive; ANO1 activ: inactive; ANO1 block: 100*; Kir21 block: 1.7; GPR7 antag: 6; CHT allo act: inactive; TMEM16A reconf: 76%*; HEK293 Ca mobil: inactive; YFP-HEK293 quench: -0.89; ClC-1 inh: -15

How did Cc1cc(N2CCCCC2)nc2c(C)cccc12 do in these assays?
CHT block: inactive; ANO1 activ: inactive; ANO1 block: inactive; Kir21 block: -0.15; GPR7 antag: 1; CHT allo act: inactive

What do the screens show for `COc1cc2ccccc2cc1C(=O)Nc1ccccc1Cl`?
CHT block: inactive; ANO1 activ: inactive; ANO1 block: 100*; Kir21 block: -0.78; GPR7 antag: 2; CHT allo act: inactive; TMEM16A reconf: 70%*; HEK293 Ca mobil: inactive; YFP-HEK293 quench: -0.77; ClC-1 inh: -16

How did CCNCc1cc(Br)c(OCC(=O)Nc2ccccc2)c(OC)c1 do in these assays?
CHT block: inactive; ANO1 activ: inactive; ANO1 block: inactive; Kir21 block: -0.08; GPR7 antag: 6; CHT allo act: inactive

How did CC(NC(=O)Cn1cccc1C(=O)c1ccccc1)c1ccccc1 (stereo unspecified) do in these assays?
CHT block: inactive; ANO1 activ: inactive; ANO1 block: inactive; Kir21 block: -1.7; GPR7 antag: -3; CHT allo act: inactive

Results for N#Cc1c(NC(=O)CN2CCN(C(=O)c3ccco3)CC2)sc2c1CCCCC2 ?
CHT block: inactive; ANO1 activ: inactive; ANO1 block: 25*; Kir21 block: -0.37; GPR7 antag: -5; CHT allo act: inactive; TMEM16A reconf: inactive; HEK293 Ca mobil: inactive; YFP-HEK293 quench: -1.2; ClC-1 inh: -18

How did CCCSc1nsc(NC(=O)Nc2ccc(F)cc2F)n1 do in these assays?
CHT block: inactive; ANO1 activ: inactive; ANO1 block: 100*; Kir21 block: 2.3; GPR7 antag: 20; CHT allo act: inactive; TMEM16A reconf: 66%*; HEK293 Ca mobil: inactive; YFP-HEK293 quench: -0.82; ClC-1 inh: -24

How did CCOc1ccc(CCNC(=O)COC(=O)c2nc(Cl)ccc2Cl)cc1OCC do in these assays?
CHT block: inactive; ANO1 activ: inactive; ANO1 block: inactive; Kir21 block: -3.8; CHT allo act: inactive

How did O=C(NCc1ccc(OC(F)(F)F)cc1)C1CC2Cn3c(nc4ccccc43)C2N1c1ccccc1 (stereo unspecified) do in these assays?
CHT block: inactive; ANO1 activ: inactive; ANO1 block: inactive; Kir21 block: 0.46; GPR7 antag: 2; CHT allo act: inactive

Results for CC(=O)c1cccc(NC(=S)NC(=O)c2ccccc2)c1 ?
CHT block: inactive; ANO1 activ: inactive; ANO1 block: inactive; Kir21 block: -1.8; GPR7 antag: -4; CHT allo act: inactive

How did O=C(CN1CCOCC1)Nc1ccc2c(c1)OCO2 do in these assays?
CHT block: inactive; ANO1 activ: inactive; ANO1 block: inactive; Kir21 block: 1.3; GPR7 antag: -4; CHT allo act: inactive

How did COc1cccc(C(=O)NC(C)c2ccc(-c3ccccc3)cc2)c1OC (stereo unspecified) do in these assays?
CHT block: inactive; ANO1 activ: inactive; ANO1 block: 25*; Kir21 block: 0.21; GPR7 antag: 3; CHT allo act: inactive; TMEM16A reconf: 24%*; HEK293 Ca mobil: inactive; YFP-HEK293 quench: -1.1; ClC-1 inh: -10

How did CC(C)CC(NS(=O)(=O)OCC(Cl)(Cl)Cl)c1ccccc1 (stereo unspecified) do in these assays?
CHT block: inactive; ANO1 activ: inactive; ANO1 block: 100*; Kir21 block: 0.29; GPR7 antag: -6; CHT allo act: inactive; TMEM16A reconf: 56%*; HEK293 Ca mobil: inactive; YFP-HEK293 quench: -1.1; ClC-1 inh: -3

How did COc1cc(/C=N/NC(=O)c2nonc2C)ccc1O do in these assays?
CHT block: inactive; ANO1 activ: inactive; ANO1 block: inactive; Kir21 block: 0.85; GPR7 antag: -13; CHT allo act: inactive; TMEM16A reconf: inactive; HEK293 Ca mobil: inactive; YFP-HEK293 quench: -0.89; ClC-1 inh: 2

What do the screens show for `CSc1ccccc1C(=O)NCC1CCCO1` (stereo unspecified)?
CHT block: inactive; ANO1 activ: inactive; ANO1 block: 100*; Kir21 block: 0.74; GPR7 antag: 8; CHT allo act: inactive; TMEM16A reconf: inactive; HEK293 Ca mobil: inactive; YFP-HEK293 quench: -0.99; ClC-1 inh: -12
